# Data reported in PubChem BioAssay AID493168 (National Center for Advancing Translational Sciences (NCATS), 2011).
# Records with an inconclusive call do not appear. Unmarked numbers belong to inactive results. Active and inactive are the calls of the source. The call rests on the fitted dose curve; in most records, active means well fitted inhibition curve with a large enough effect; inconclusive means small, poorly fitted or top-dose-only effect, or effect the other way; inactive means flat fitted curve, though single readings scatter.
# Molecular target: Ubiquitin carboxyl-terminal hydrolase 2 (Homo sapiens) (UniProt O75604)
# Test: Confirmation Assay for Inhibitors of Ubiquitin-specific Protease USP2a Using CHOP2 as the Reporter; further: nearly all actives have a fitted effect of over 55% in size;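 on activity change, negative = inhibition: plate controls were DMSO wells for no effect and full inhibition by NEM control for full effect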
# Settings: USP2 core, Ub-CHOP2 coupled reporter fluorescence; series mostly up to 38.3 µM; activity change, negative = inhibition: at the top concentration
# Summary of the method: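 Ub-CHOP2 cleavage coupled to reporter activation was read by fluorescence after 60 min at RT, with 25 nM final Ub-CHOP2 and substrate. Enzyme (10 nM final USP2 core) first sat 30 min with compound; data were normalized to NEM and fitted to concentration-response curves.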
# Potency means the concentration at half of the fitted maximal effect.
# Chain of Ubiquitin carboxyl-terminal hydrolase 2 (Homo sapiens) (O75604 whole entry, looked up): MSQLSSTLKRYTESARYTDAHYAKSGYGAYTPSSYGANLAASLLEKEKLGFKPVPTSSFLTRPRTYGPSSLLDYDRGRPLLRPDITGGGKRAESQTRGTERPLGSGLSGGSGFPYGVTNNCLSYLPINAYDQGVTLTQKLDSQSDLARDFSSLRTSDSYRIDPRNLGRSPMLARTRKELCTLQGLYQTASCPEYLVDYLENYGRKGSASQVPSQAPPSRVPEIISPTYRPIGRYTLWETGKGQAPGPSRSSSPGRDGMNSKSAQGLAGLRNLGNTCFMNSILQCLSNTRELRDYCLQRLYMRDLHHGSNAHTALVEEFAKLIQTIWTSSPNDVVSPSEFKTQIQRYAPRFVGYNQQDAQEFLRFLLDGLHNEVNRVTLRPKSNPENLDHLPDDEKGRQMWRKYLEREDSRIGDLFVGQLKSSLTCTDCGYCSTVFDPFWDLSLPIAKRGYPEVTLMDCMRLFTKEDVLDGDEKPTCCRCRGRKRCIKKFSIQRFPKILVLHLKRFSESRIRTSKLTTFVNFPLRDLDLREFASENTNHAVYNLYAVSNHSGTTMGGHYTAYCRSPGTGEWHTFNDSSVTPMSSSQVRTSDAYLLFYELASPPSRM
SMILES,"activity change, negative = inhibition [%]",Potency
C=CCNCCOCCOc1ccccc1-c1ccccc1,-4.65,
O=C(O)CCn1c(C2CCCCC2)nc2ccccc21,-3.24,
CCCCC(CC)CN=C(N)NC(N)=NCCCCCCN=C(N)NC(N)=NCC(CC)CCCC (stereo not given),,4.65 µM (active)
COc1ccc(Cc2nnc(NC(=O)Cc3cccs3)s2)cc1,,11.7 µM (active)
Cc1n[nH]c(C)c1S(=O)(=O)N1CCCC(C(=O)NC2CCCc3ccccc32)C1 (stereo not given),-2.73,
O=C(CNC(=O)C1CCCCC1)NC1=NCCS1,-0.749,
Cc1cc(Cl)ccc1NC(=S)NCCCN1CCCC1=O,-2.55,
O=C(Nc1ccc2nc(-c3ccco3)c(-c3ccco3)nc2c1)N1CCN(c2ccccn2)CC1,,16.5 µM (active)
O=C(c1ccccc1)N1CCN(C2C3CC4CC(C3)CC2C4)CC1 (stereo not given),5.17,
O=C(Nc1ccc(Nc2ccncc2)cc1)c1ccc(Nc2ccnc3ccc([N+](=O)[O-])cc23)cc1,,7.36 µM (active)
Cc1ccc(-c2ccc(CCC(=O)O)n2NC(=O)c2cccs2)cc1,-2.31,
Fc1ccc(-c2nnn(Cc3nc4ccccc4s3)n2)cc1,-2.22,
CCn1c2ccccc2c2nc3ccccc3nc21,0.685,
CN1CCN(CCCCOc2ccc(F)cc2)CC1,-1.91,
CCOC(=O)C(C)Sc1nnc(Cn2c(=O)sc3ccccc32)n1-c1ccccc1 (stereo not given),-7.73,
Cc1cc(C(=O)NCc2ccco2)on1,0.731,
Cc1ccc(NC(=O)c2onc(C)c2Cl)cc1,-4.53,
Nc1nc(NCCO)nc(NCC2CCCO2)c1[N+](=O)[O-] (stereo not given),3.3,
O=C(N/N=C/c1ccc(F)cc1)c1cc(-c2ccco2)nc2ccccc12,,18.5 µM (active)
CN1CCN(Cc2c(O)ccc3c(=O)c(Oc4ccccc4Cl)c(C(F)(F)F)oc23)CC1,4.61,
COc1cc(OC)cc(-c2c(C#Cc3ccsc3)c3cc(-c4ccc(OC)c(F)c4)ccc3n2C)c1,4.92,
CC12CN3CC(C)(CN(C1)C3c1ccc(Cl)cc1Cl)C2O (stereo not given),-1.87,
Clc1ccc2c(N/N=C/c3ccc(Br)cc3)ccnc2c1,,13.1 µM (active)
O=C(OCc1nc2ccccc2[n+]([O-])c1C(=O)c1ccccc1)c1cccs1,-4.32,
N#CCC(=O)Nc1ccc(C(=O)OCC(=O)NCc2ccc3c(c2)OCO3)cc1,-14,
